HCT116 bCat-KO: beta-catenin-lacking colon tumor cell growth suppression. AID 818. hit rate 1.5% among 140,000. viability, % at 10 µM. HCT116 beta-catenin knockout viability, CellTiter-Glo, 60 h; hits give low values;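 active = viability at or under a set limit, the compound median less 4 SD, cut at about 6% in these data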;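 note: 0% = Hyamine 1622 control at 20 µM and 100% = untreated cell control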
Autophagy HCS: autophagy modulation, high-content screen. MEF GFP-LC3 puncta imaging; test concentration mostly 10 µM. calls only at 10 µM (by protocol). hit rate 0.98% among 190,000. AID 463193;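 active = percentage of spot-positive cells more than 3 SD above its plate mean, without a fluorescence outlier flag or 80% toxicity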;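 note: spot-positive cell cutoff set from DMSO-treated cells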
L major viab: reduces viability of Leishmania major promastigotes. inhibition, % at 10 µM. hit rate 9% among 200,000. AID 1063. resazurin fluorescence viability; in the data active = inhibition above about 50%;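 note: promastigotes grown with compound for 44 hours at 28 °C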
INS promoter inh: TRM-6 insulin promoter activity inhibition. TRM-6 cells (human fetal islet line), insulin promoter-eGFP reporter, imaging; reporter expression induced with tamoxifen. inhibition, % at 2 µM. hit rate 0.9% among 130,000;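 active = inhibition above the mean plus 3 SD, with well images judged a real hit on visual review, cut at about 60% in these data, passing the limit was not always enough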
HCT116 PTEN-null: suppresses growth of cells with PTEN deletion; HCT116 PTEN-null viability, CellTiter-Glo, 60 h; hits give low values; hit rate 1.2% among 140,000; viability, % at 10 µM;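 active = viability at or below a set limit, 4 SD under the median of all tested compounds, cut at about 3.7% in these data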;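 note: PTEN knockout HCT116 line with beta catenin targeted HCT116 as companion control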
Ins promoter up: MIN6 insulin promoter up-regulation | hit rate 0.3% among 190,000 | MIN6 insulin promoter-GFP reporter, high-content imaging; hits give high values | z-score at 5 µM;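 active = z-score above 3 at 5 µM with at least 500 cells counted in the well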
An asterisk follows results filed as active. Rows were chosen to be rich in hits. Some 9.6% of all compounds tested hit in one or more screens of this group.

Screening O=C1c2ccccc2C(O)(c2ncc[nH]2)N1CCc1ccccc1 (stereo unspecified) returned HCT116 bCat-KO 98, Autophagy HCS inactive, L major viab 95*, INS promoter inh -29, HCT116 PTEN-null 96 and Ins promoter up 0.41.
Screening CCOP(=O)(OCC)C(Nc1cccc(C(F)(F)F)c1)c1ccc(Br)cc1 (stereo unspecified) returned HCT116 bCat-KO 45, Autophagy HCS inactive, L major viab 99*, INS promoter inh -34, HCT116 PTEN-null 27 and Ins promoter up -0.69.
Screening Cc1ccc(NC(=O)c2cnc(N3CCN(c4ccccn4)CC3)c3ccccc23)c(Br)c1 returned Autophagy HCS inactive, L major viab 26 and INS promoter inh 0.
`Cc1cccc(Nc2nnc(SCC(=O)NCc3cccs3)s2)c1` gave Autophagy HCS inactive, L major viab 7, INS promoter inh -12 and Ins promoter up 0.35.
Screening COc1cc2[nH]c(=S)nc(NCCC(C)C)c2cc1OC returned Autophagy HCS inactive, L major viab 28, INS promoter inh 83* and Ins promoter up -1.1.
`C=CCNC(=O)c1onc(CSc2ccccc2C)c1C(=O)O` gave HCT116 bCat-KO 93, Autophagy HCS inactive, L major viab -8, INS promoter inh 3, HCT116 PTEN-null 95 and Ins promoter up -0.88.
For CC(=O)N/N=C(\C)c1ccc2c(c1)OCCO2 the results were Autophagy HCS inactive, L major viab -6 and Ins promoter up 0.28.
For CCc1ncc(C(O)c2cccc(OC)c2OC)n1C (stereo unspecified) the results were HCT116 bCat-KO 110, Autophagy HCS inactive, L major viab -4, INS promoter inh -15 and HCT116 PTEN-null 101.
Screening COc1cc(CNCc2ccccn2)ccc1OCc1ccc(Cl)cc1 returned HCT116 bCat-KO 59, Autophagy HCS inactive, L major viab 96*, HCT116 PTEN-null 70 and Ins promoter up -0.87.
`CN1CCc2c(sc3c2C(=O)NC(c2cn(Cc4ccccc4)c4ccccc24)N3)C1` (stereo unspecified) gave HCT116 bCat-KO 76, Autophagy HCS active, L major viab 100*, INS promoter inh -130, HCT116 PTEN-null 70 and Ins promoter up -2.1.
CCCCN(C)C1CCN(C(=S)Nc2ccc(OCC)cc2)CC1 was read as Autophagy HCS inactive, L major viab 82*, INS promoter inh 53 and Ins promoter up -0.62.
Screening Cc1cccc(NC(=O)c2ccc([N+](=O)[O-])o2)c1C returned Autophagy HCS inactive, L major viab 97*, INS promoter inh -42 and Ins promoter up -0.78.
COc1ccc(-c2c(C(F)(F)F)oc3c(CN4CCN(C)CC4)c(O)ccc3c2=O)cc1 was read as HCT116 bCat-KO 90, Autophagy HCS inactive, L major viab 100*, INS promoter inh -50, HCT116 PTEN-null 93 and Ins promoter up -0.06.
CCN1CCN(Cc2ccc(NC(=O)Nc3ccc(SC)cc3)cc2)CC1 was read as HCT116 bCat-KO 75, Autophagy HCS inactive, L major viab 4, INS promoter inh -52, HCT116 PTEN-null 84 and Ins promoter up 0.01.
`Cc1ccccc1Nc1nc(N)nc(COC(=O)C2CCCCC2)n1` gave HCT116 bCat-KO 82, Autophagy HCS inactive, L major viab 0 and HCT116 PTEN-null 91.
`Cc1ccccc1OCCCCCNCCO` gave HCT116 bCat-KO 92, Autophagy HCS inactive, L major viab 62*, INS promoter inh 9, HCT116 PTEN-null 101 and Ins promoter up -0.92.
Screening Cc1cccc(Cn2cc(/C=C/[N+](=O)[O-])c3ccccc32)c1 returned HCT116 bCat-KO 3.2*, Autophagy HCS inactive, L major viab 77*, INS promoter inh 25, HCT116 PTEN-null 3.0* and Ins promoter up 0.55.
O=c1c(O)c(-c2cccs2)oc2ccccc12 was read as HCT116 bCat-KO 87, Autophagy HCS inactive, L major viab 0, INS promoter inh 6, HCT116 PTEN-null 90 and Ins promoter up -0.25.
O=C(NCCn1cc(SCc2ccc(F)cc2)c2ccccc21)c1ccccc1F was read as HCT116 bCat-KO 51, Autophagy HCS inactive, L major viab 95*, INS promoter inh -10, HCT116 PTEN-null 53 and Ins promoter up 0.61.
Screening Cc1ccc2nc(N3CC(=O)Nc4ccccc43)nc(-c3ccccc3)c2c1 returned HCT116 bCat-KO 1.4*, Autophagy HCS inactive, L major viab 7, HCT116 PTEN-null 1.2* and Ins promoter up 0.16.
Screening O=C(O)Cc1cn(-c2ccccc2)nc1-c1ccccc1 returned Autophagy HCS inactive, L major viab -9 and Ins promoter up 0.12.
Screening Cc1c(N=C2NC(=O)/C(=C/c3cccc([N+](=O)[O-])c3)S2)c(=O)n(-c2ccccc2)n1C returned HCT116 bCat-KO 77, Autophagy HCS inactive, L major viab 89*, INS promoter inh 4, HCT116 PTEN-null 78 and Ins promoter up 2.7.
`N#CCCN(C(=O)COC(=O)c1cccc(S(=O)(=O)Nc2ccc([N+](=O)[O-])cc2)c1)c1ccccc1` gave HCT116 bCat-KO 98, Autophagy HCS inactive, L major viab -13, INS promoter inh 69*, HCT116 PTEN-null 97 and Ins promoter up 0.04.
For Nc1cc(C(=O)O)c(Oc2ccc(Cl)cc2Cl)cc1C(=O)O the results were HCT116 bCat-KO 98, Autophagy HCS inactive, L major viab -6, INS promoter inh 67*, HCT116 PTEN-null 95 and Ins promoter up 0.39.
`Cn1cc(CC(=O)N2CCN(c3ccccc3F)CC2)c2ccccc21` gave HCT116 bCat-KO 73, Autophagy HCS inactive, L major viab -2, HCT116 PTEN-null 82 and Ins promoter up -0.55.
Screening COc1ccccc1C1CC(c2ccc(NS(C)(=O)=O)cc2)=NN1C(=O)c1ccccc1 (stereo unspecified) returned Autophagy HCS inactive, L major viab 77*, INS promoter inh 54 and Ins promoter up 0.78.
`CCOC(=O)c1cnc2c(-c3ccccc3)c(C)nn2c1N` gave HCT116 bCat-KO 101, Autophagy HCS inactive, L major viab -4, INS promoter inh -13, HCT116 PTEN-null 101 and Ins promoter up -1.
`CCC(=O)N(Cc1ccco1)c1nc(C(=O)Nc2ccc(Cl)cc2)c(C)s1` gave HCT116 bCat-KO 81, Autophagy HCS inactive, L major viab 20, INS promoter inh -21, HCT116 PTEN-null 72 and Ins promoter up -0.28.
For CCOC(=O)c1c(C)c(C(=O)NCc2ccco2)c(C)n1C the results were Autophagy HCS inactive, L major viab -3 and Ins promoter up -0.04.
For Cc1sc(N/N=C/c2cccnc2)nc1-c1ccccc1 the results were HCT116 bCat-KO 72, Autophagy HCS inactive, L major viab -2, HCT116 PTEN-null 34 and Ins promoter up -0.7.
`COc1ccc(N2CCN(C(=O)CCn3nnc4ccccc43)CC2)cc1` gave HCT116 bCat-KO 97, Autophagy HCS inactive, L major viab 89*, INS promoter inh 18, HCT116 PTEN-null 94 and Ins promoter up -0.05.

Assay outcomes as filed in PubChem.
